This is part of a sample that, as a whole, favours compounds with a hit. Of some 83,000 tested, about 20% had one in any assay.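 Method: cells in 96-well plates; compound added at one concentration; 48 h incubation; percent growth measured; values under 10 scored active.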 Values without a mark were called inactive. The source made the active and inactive calls.

For the test, the system named is NCI-H522 lung. The test can be described thus: NCI-60 one-dose screen, 48 h (100 = growth as untreated, 0 = no growth, -100 = all killed). The conditions noted are these: 10 µM unless noted.
Consider `Nc1ccccc1-c1ccc(-c2ccc(Cl)cc2)c2c1[nH]c1ccccc12`, for which the growth is 73.5%.

In the case of `OC(CNC1CCCCC1)Cn1c2ccc(I)cc2c2cc(I)ccc21` (centres undefined), the growth was 67.5%.

With `COc1cc(C(=O)NN=C2c3ccccc3-c3ccccc32)cc(OC)c1OC`, the growth is 15%.

On to `C=C(C)CCC(C)N1CCC(N2CCC(C(=O)NCCc3ccccc3)CC2)CC1` (centres undefined), for which the growth is 43.2%.

For `C#CCn1cc(C=C2C(=O)N(C)C(=O)N(C)C2=O)c2cc(Cl)ccc21`, the growth is 88.7%.

On to `O=C(Nc1ccc(C23CC4CC(CC(c5ccccc5)(C4)C2)C3)cc1)c1cccs1`, for which the growth was 59.9%.

Regarding `O=C(Cc1ccccc1)NC(c1ccc(Cl)cc1)c1c(O)ccc2ccccc12` (centres undefined), the growth was -8.23% (active).

On to `COc1ccc(CSc2nnc(SCC(=O)Nc3ccc(Cl)cc3)s2)cc1`, for which the growth is 67.7%.

For the compound `O=C(COc1cc(O)c2c(=O)cc(-c3ccccc3)oc2c1)Nc1ccccc1C(F)(F)F`, the growth was 46.6%.

Consider `Cc1cc(OC(=O)c2ccc([N+](=O)[O-])cc2)nc2[nH]c(=O)sc12`, for which the growth was 96.8%.

As to `O=c1oc2ccc(F)cc2c(=O)n1-c1ccc(I)cc1F`, the growth was -15.8% (active).

For the compound `O=Cc1c(OCc2cnnn2CC(=O)Nc2ccc(Br)cc2)ccc2ccccc12`, the growth was 77.2%.

Turning to `COc1ccc2[nH]c(O)c(N=NC(=O)c3oc4ccccc4c3C)c2c1`, the growth was 54.3%.

In the case of `Cc1cc(Nc2ccc(OCc3ccccc3)cc2)nc2cc(O)ccc12`, the growth is 53.2%.

Turning to `O=C(COc1cc(O)c2c(=O)cc(-c3ccccc3)oc2c1)Nc1ccccc1`, the growth was 81.5%.

In the case of `O=C(Nc1ccc(-c2nc3ccc(NC(=O)c4ccc(Cl)cc4)cc3[nH]2)cc1)c1ccc(Cl)cc1`, the growth is -65.6% (active).

`O=C1c2cc(Br)ccc2Oc2cc([N+](=O)[O-])ccc2N1c1ccc(I)cc1F`: the growth was 96.2%.

In the case of `Cc1ccc2nc(NC(=O)CSC(=S)N3CCN(c4ccccc4)CC3)sc2c1`, the growth was -81.8% (active).

As for `CCCCCCC(O)(c1ccc(F)cc1)C(CN1CCOCC1)c1ccccc1` (centres undefined), the growth is 26.9%.

As to `COc1ccc(CCN2CCC(CN(C)Cc3cnn(-c4ccccc4)c3)CC2)cc1`, the growth is 43.7%.

As to `NC(=O)CSc1nc(-c2ccc(F)cc2)cc(-c2ccco2)n1`, the growth was 94.5%.

Take `CCCSC1=NC2C(N(CC)C(=O)N2CC)N1/N=C/C=C/c1ccccc1[N+](=O)[O-]` (centres undefined): the growth was 0.595% (active).

On to `O=c1oc2ccc(Cl)cc2c(=O)n1-c1ccc(I)cc1F`, for which the growth is -15.5% (active).

For the compound `COc1ccc(C2NCCc3c2[nH]c2ccccc32)cc1CN1CCN(c2ccc(F)cc2)CC1` (centres undefined), the growth is 40.8%.

`Cc1sc2ncnc(Sc3nc4ccccc4[nH]3)c2c1C`: the growth is -78.6% (active).

Regarding `FC(F)(F)c1cccc(CNC2CCN(CCc3ccccc3)CC2)c1`, the growth was 86.7%.

In the case of `O=C(Nc1ccc(I)cc1F)c1cc(Br)ccc1O`, the growth is -7.93% (active).

`Cc1ccc2[nH]c(=O)cc(-n3nncc3Cn3c4ccccc4c4ccccc43)c2c1`: the growth was 93.9%.

As to `CC(=O)n1cc(-c2c[nH]c3ccccc23)c(-c2ccc(Cl)cc2)n1`, the growth was 74.8%.

As for `CC[C@H](C)[C@@H](C(=O)OC)n1cc(CNC(=O)[C@@H](Cc2ccccc2)NC(=O)OCc2ccccc2)nn1`, the growth is 87.4%.

For `O=C(Nc1ccc(I)cc1F)c1cc(Cl)ccc1O`, the growth was -17.1% (active).

As to `NNC(=O)CNC(=O)Nc1n[nH]c(=S)s1`, the growth was 88.7%.

As for `COc1ccc(Nc2cc(C)nc(NCc3ccccc3)n2)cc1`, the growth was 19.9%.

As to `O=C(Nc1ccc(N2CCNCC2)cn1)c1[nH]ncc1Nc1ncnc2sc3c(c12)CCC3`, the growth is 35.9%.

As for `COc1c(B(O)O)cccc1-c1nc2ccc3[nH]ncc3c2c2c1C1CCC2C1` (centres undefined), the growth is 59.5%.

Regarding `COC(=O)c1cc2c(n1Cc1ccccc1)-c1oncc1CCC2`, the growth is 39.1%.

`O=C(Nc1ccc(N2CCNCC2)cc1)c1[nH]ncc1Nc1cc(C2CC2)ncn1`: the growth was 25.2%.

As to `CC(C)CCNCC(O)Cn1c2ccccc2c2ccccc21` (centres undefined), the growth was 20.3%.

`COc1cc(/C=C2\CN(C)C/C(=C\c3cc(CN4CCOCC4)c(O)c(OC)c3)C2=O)cc(CN2CCOCC2)c1O`: the growth is 41%.

(Values after PubChem BioAssay (NCI).)
